These results are taken from PubChem BioAssay (NCATS).

Test [1] in a line: qHTS for differential inhibitors of proliferation of Plasmodium falciparum line Dd2 (AID 1882).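 Further: series mostly up to about 29 µM; compound exposure of 72 h on infected erythrocytes; nearly all actives have a fitted effect of over 65% in size.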 Particulars: Potency: Plasmodium falciparum Dd2 proliferation inhibition. The method in brief:
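RBC culture, 0.3% parasitemia / 2.5% Hct final; cpd added by pin tool in DMSO; 72 h, 37 C, 5% CO2; lysis buffer + SYBR Green I, o/n RT dark; FI 485/535; norm. to artemisinin 0.29 uM and DMSO.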
In general terms: qHTS replaces the single test concentration by a dilution series.

Test [2] is described as follows: qHTS for differential inhibitors of proliferation of Plasmodium falciparum line HB3 (AID 1886).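 Further: parasites grown with compound for 72 h before SYBR Green readout.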 Further: potency means the concentration at half of the fitted maximal effect. The conditions noted are these: Potency: Plasmodium falciparum HB3 proliferation inhibition.
A short description of test [3]: qHTS Assay for Modulators of Human Peripheral Myelin Protein 22 (PMP22) Expression/Activity (AID 1967; active means well fitted curve in the direction sought with a large enough effect in the signal ratio; the % refers to the signal ratio). The method in brief: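 Mouse MSC80 Schwann cells carrying Pmp22 promoter–green click beetle luciferase plus EF-alpha–red luciferase control, dosed 24 h at 37 °C. Dual-filter luminescence, overlap-corrected; %Activity from green/red ratio normalised to untreated cells, concentration-response curves fitted.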

Test [4] deals with ATP-dependent DNA helicase Q1 (Homo sapiens) (UniProt P46063). Description: qHTS Validation Assay for Inhibitors of RecQ-Like Dna Helicase 1 (RECQ1) (AID 2353). The method in brief:
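RECQ1T1 50 nM; forked duplex (20 bp + 30-nt ss tails) 200 nM, ATP 2 mM final; pH 8.0, 2 mM MgCl2, 2.5 ug/ml poly(dI-dC); 15 min compound preincubation; discontinuous kinetic read over 2 h at RT.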

The nature of test [5]: High Content Imaging Cell-Based qHTS for Inhibitors of the mTORC1 Signaling Pathway in MEF (Tsc2-/-, p53-/-) Cells (AID 2666).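 Further: percent of cells scored positive for phospho-rpS6 Ser235/236 immunostaining by imaging.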 In a few lines:
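MEF Tsc2-/- p53-/- (empty vector), DMEM/10% FBS; cpd 24 h 37 °C; PFA fix, Alexa-488 p-rpS6 S235/236 Ab, Hoechst; imaged; rapamycin-defined inhibition; % positive cells/well.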

A short description of test [6]: Cytometry Cell-Based qHTS for Inhibitors of the mTORC1 Signaling Pathway in MEF cells (AID 2668).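 Further: Tsc2-/- p53-/- mouse embryonic fibroblasts stably re-expressing wild-type Tsc2; percent cells positive for phospho-rpS6 Ser235/236 relative to propidium iodide stain; series mostly up to about 38 µM.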 The method in brief: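 MEFs (Tsc2-/-, p53-/- stably expressing WT Tsc2) treated 24 h at 37 degree Celsius, fixed, stained with Alexa-488 anti-phospho-rpS6 Ser235/236 and propidium iodide; Acumen laser scanning. Reported as % positive cells, phospho-S6 normalized to PI.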

In test [7] the target is Ubiquitin carboxyl-terminal hydrolase 2 (Homo sapiens) (UniProt O75604). Put plainly: qHTS Validation Assay for Inhibitors of Ubiquitin-specific Protease USP2a Using CHOP2 as the Reporter (AID 463106). The method in brief:
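Fluorescence read-out at Ex 485nm/Em 531nm after 60min RT, following addition of 25nM Ub-CHOP2 plus 25nM reporter substrate to USP2 core (10nM) pretreated 30min with compound. Data normalized to NEM full inhibition; concentration-response curves fitted.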

Test [8] concerns the target DNA polymerase III PolC-type (Bacillus subtilis (strain 168)) (UniProt P13267). Description: qHTS Validation Assay for the Inhibitors of DNA Replication in Gram-Positive Bacteria (AID 485295).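 Further: PicoGreen fluorescence of double-stranded DNA made on primed circular M13 template; series mostly up to about 57 µM.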 In a few lines: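 Reconstituted B. subtilis Pol III holoenzyme (PolC, beta clamp, SSB, primase) preincubated with compound, then M13Gori single-stranded circular template with dNTPs/NTPs added; room temperature reaction. Stopped with EDTA/PicoGreen; dsDNA fluorescence read, EDTA as full-inhibition control.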

Test [9] addresses Tumor susceptibility gene 101 protein (Homo sapiens) (UniProt Q99816). Description: qHTS Validation Assay for Iinhibitors of HIV-1 Budding by Blocking the Interaction of PTAP/TSG101 (AID 485342; calls by dose curve). In a few lines:
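Tsg101 binding domain (10 uM) with FITC-labeled PTAP peptide (50 nM) in HEPES pH 7.5 buffer, 20 min at r.t. with compounds. Binding measured by fluorescence polarization.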

The target of test [10] is Beta-2 adrenergic receptor (Homo sapiens) (UniProt P07550). Description: qHTS validation assay of beta-arrestin-biased ligands of beta2-adrenergic receptor (AID 485366). The method in brief: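 Compound series up to 46 microM applied to beta2-AR/beta-arrestin Tango cells, 18 hr, 37 degrees C, 5% CO2. Read-out: tTA-driven luciferase luminescence, converted to %Activity; concentration-response curves assigned curve classes.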

For test [11], the target named is Ferritin light chain (Equus caballus) (UniProt P02791). Description: qHTS Validation Assay for Identification of Novel General Anesthetics (AID 2323). Further: series mostly up to about 77 µM. The method in brief: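 Horse-spleen apoferritin (10 uM) in PBS with 50% saturated 1-aminoanthracene; compounds pin-transferred, 10 min at room temperature. Fluorescence read at 380/535 nm, normalized to free 1-AMA and 1-AMA/apoferritin values; four-parameter Hill fit.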

Test [12] in a line: Cytometric Cell-Based qHTS for Inhibitors of the mTORC1 Signaling Pathway in MEF (Tsc2-/-, p53-/-) Cells (AID 2660).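 Further: Tsc2 and p53 null MEFs carrying empty vector with compound for 24 h; percent of cells above a phospho-rpS6 to PI ratio cutoff in each well; series mostly up to about 38 µM.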 In a few lines:
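Cells are plated, treated with compound for 24 hrs at 37 degree Celsius, then fixed, blocked and immunostained for phospho-rpS6 Ser235/236. Propidium iodide counterstain follows. Per-well % positive cells is derived from the PI-normalized phospho-S6 signal.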

Test [13] can be described thus: High Content Imaging Cell-Based qHTS for Inhibitors of the mTORC1 Signaling Pathway in MEF Cells (AID 2667).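 Further: Tsc2-/- p53-/- MEFs stably re-expressing wild-type Tsc2 exposed 24 h; series mostly up to about 38 µM.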 The method in brief:
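Read-out is the share of phospho-rpS6-positive cells per well, from Hoechst-normalized Alexa-488 Ser235/236 staining imaged on IN Cell. Cells: WT Tsc2-expressing Tsc2-/-, p53-/- MEFs exposed to compound for 24 hrs.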

Test [14] is described as follows: Validation screen for small molecules that induce DNA re-replication in MCF 10A normal breast cells (AID 463097). Further: nearly all actives have a fitted effect of over 60% in size. The method in brief:
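MCF 10A cells exposed to compound 48 hr at 37 C, 5% CO2, then Hoechst-stained 40 min. Laser-scanning imaging of nuclear DNA content (405 nm ex, 500-530 nm em); re-replication scored as rise in nuclei with elevated fluorescence intensity.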

The nature of test [15]: qHTS Validation Assay to Find Inhibitors of Chronic Active B-Cell Receptor Signaling (AID 485345; active means well fitted curve in the direction sought with a large enough effect in the main read-out, with a control signal flat, not every such curve was filed as active). In a few lines: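 TMD8 ABC-DLBCL cells stably carrying doxycycline-inducible IkappaBalpha–green luciferase fusion plus unfused red luciferase; compounds 46 uM to 3 nM, 4 h at 37C with doxycycline. Corrected green/red luminescence ratio normalized to 10 uM MG-132 and basal cell wells; curves fitted.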

Test [16] concerns the target RecQ-like DNA helicase BLM (Homo sapiens) (UniProt P54132). Put plainly: qHTS Validation Assay for Inhibitors of Bloom's syndrome helicase (BLM) (AID 2364). In a few lines:
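50 nM BLM preincubated 15 min at room temperature with compound in pH 8.0 Tris buffer containing 2.5 ug/ml poly(dI-dC); started with 200 nM TAMRA/BHQ-2 forked duplex and 2 mM ATP (final). Unwinding read as TAMRA fluorescence increase, two reads 2 h apart.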

Test [17] is described as follows: qHTS for differential inhibitors of proliferation of Plasmodium falciparum line W2 (AID 1883).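 Further: potency means the concentration at half of the fitted maximal effect; parasites grown with compound for 72 h before lysis and staining.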 Particulars: Potency: Plasmodium falciparum W2 proliferation inhibition.
Test [18] is described as follows: qHTS Assay for Identification of Small Molecule Inducers of Hypoxia Response (AID 2120; active means well fitted curve in the direction sought with a large enough effect in the signal ratio, with a control signal flat, not every such curve was filed as active; the % refers to the signal ratio). The method in brief:
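HRE-bla ME-180, 2500 cells/well, 0.5% dialyzed FBS medium; cpd titration, 17 h 37 degrees C; CCF4 2.5 h RT; Ex 405, Em 460/530 ratio -> %Activity, AC50.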

Records with an inconclusive call do not appear. Active and inactive are the calls of the source. Unless noted, the call rests on the fitted dose curve; in most records, active means well fitted curve in the direction sought with a large enough effect; inconclusive means small, poorly fitted or top-dose-only effect, or another doubt; inactive means no such curve, though single readings can be large; an effect the other way counts as inactive or inconclusive.

RecQ-like DNA helicase BLM (Homo sapiens), sequence (P54132 whole entry, looked up): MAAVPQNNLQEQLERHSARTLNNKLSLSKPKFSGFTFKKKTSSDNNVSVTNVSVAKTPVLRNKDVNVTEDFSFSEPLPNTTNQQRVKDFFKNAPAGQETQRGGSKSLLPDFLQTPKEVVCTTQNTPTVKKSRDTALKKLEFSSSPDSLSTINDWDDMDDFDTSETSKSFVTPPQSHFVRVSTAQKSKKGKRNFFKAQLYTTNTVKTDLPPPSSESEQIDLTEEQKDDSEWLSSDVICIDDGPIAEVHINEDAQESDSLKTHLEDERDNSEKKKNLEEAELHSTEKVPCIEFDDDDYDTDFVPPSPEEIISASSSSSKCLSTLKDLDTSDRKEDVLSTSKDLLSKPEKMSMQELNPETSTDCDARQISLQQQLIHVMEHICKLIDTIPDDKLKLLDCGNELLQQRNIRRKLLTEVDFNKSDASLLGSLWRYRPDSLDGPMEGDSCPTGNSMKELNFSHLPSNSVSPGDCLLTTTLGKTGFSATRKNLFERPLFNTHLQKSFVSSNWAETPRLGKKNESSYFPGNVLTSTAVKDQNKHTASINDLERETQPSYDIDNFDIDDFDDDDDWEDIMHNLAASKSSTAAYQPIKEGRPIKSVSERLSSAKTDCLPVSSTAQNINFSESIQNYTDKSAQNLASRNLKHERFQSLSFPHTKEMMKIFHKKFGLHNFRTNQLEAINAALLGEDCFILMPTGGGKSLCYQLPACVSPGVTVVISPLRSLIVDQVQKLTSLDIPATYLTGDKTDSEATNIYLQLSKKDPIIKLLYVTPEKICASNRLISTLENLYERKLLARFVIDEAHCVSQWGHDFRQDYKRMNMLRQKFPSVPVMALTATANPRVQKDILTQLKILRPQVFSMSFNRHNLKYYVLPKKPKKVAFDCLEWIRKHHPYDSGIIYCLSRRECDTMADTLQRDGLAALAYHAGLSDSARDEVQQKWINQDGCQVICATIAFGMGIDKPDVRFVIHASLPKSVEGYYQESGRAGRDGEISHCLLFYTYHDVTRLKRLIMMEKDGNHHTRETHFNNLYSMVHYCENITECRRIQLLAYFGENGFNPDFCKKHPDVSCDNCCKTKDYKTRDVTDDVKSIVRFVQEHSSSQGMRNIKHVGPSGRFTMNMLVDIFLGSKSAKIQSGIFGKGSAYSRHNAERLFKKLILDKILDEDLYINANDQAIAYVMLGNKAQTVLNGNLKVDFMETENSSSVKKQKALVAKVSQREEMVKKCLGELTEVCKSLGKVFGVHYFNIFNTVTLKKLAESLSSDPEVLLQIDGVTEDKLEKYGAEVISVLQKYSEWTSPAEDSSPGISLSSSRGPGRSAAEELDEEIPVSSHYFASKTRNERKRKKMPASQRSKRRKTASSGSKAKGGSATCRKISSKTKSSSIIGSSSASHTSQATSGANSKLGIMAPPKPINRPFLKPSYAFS
Ferritin light chain (Equus caballus), sequence (P02791 2-175 limits assumed): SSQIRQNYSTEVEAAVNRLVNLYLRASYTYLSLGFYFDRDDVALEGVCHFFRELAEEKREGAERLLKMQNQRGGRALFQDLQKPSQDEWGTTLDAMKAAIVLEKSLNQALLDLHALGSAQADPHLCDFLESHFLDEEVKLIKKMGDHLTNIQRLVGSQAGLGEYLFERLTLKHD
ATP-dependent DNA helicase Q1 (Homo sapiens), sequence (P46063 whole entry, looked up): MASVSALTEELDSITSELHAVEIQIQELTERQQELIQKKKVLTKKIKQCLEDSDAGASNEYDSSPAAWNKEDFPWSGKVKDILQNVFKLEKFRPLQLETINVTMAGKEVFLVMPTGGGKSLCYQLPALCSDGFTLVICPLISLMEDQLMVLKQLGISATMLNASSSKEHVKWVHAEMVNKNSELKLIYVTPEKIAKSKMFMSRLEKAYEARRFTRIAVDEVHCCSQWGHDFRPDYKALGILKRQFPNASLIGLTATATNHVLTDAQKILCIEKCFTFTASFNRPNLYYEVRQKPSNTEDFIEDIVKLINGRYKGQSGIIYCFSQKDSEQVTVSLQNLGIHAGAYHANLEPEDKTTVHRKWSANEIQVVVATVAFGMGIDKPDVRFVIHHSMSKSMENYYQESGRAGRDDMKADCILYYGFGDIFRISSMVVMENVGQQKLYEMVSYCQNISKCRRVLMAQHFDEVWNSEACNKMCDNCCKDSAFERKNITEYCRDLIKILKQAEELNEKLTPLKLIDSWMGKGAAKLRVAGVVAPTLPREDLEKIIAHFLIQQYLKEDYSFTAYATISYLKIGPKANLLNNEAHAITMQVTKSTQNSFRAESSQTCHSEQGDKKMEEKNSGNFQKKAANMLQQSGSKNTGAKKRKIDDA
Ubiquitin carboxyl-terminal hydrolase 2 (Homo sapiens), sequence (O75604 whole entry, looked up): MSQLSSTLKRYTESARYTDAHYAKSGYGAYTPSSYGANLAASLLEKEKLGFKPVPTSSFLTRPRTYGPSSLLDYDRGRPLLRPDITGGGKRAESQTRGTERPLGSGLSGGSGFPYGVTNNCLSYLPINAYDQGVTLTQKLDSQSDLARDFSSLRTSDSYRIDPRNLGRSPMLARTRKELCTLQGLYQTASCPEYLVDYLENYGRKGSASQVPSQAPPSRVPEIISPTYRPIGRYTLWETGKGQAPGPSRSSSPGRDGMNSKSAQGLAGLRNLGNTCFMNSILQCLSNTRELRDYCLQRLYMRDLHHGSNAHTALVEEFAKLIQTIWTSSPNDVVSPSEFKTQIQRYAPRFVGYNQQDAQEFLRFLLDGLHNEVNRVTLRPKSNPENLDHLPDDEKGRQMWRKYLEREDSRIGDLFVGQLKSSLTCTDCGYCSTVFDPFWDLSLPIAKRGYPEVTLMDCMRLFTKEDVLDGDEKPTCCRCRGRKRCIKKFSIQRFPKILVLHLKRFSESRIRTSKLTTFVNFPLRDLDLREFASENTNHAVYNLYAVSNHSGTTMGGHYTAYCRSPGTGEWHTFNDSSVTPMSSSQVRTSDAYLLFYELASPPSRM
DNA polymerase III PolC-type (Bacillus subtilis (strain 168)), sequence (P13267 whole entry, looked up): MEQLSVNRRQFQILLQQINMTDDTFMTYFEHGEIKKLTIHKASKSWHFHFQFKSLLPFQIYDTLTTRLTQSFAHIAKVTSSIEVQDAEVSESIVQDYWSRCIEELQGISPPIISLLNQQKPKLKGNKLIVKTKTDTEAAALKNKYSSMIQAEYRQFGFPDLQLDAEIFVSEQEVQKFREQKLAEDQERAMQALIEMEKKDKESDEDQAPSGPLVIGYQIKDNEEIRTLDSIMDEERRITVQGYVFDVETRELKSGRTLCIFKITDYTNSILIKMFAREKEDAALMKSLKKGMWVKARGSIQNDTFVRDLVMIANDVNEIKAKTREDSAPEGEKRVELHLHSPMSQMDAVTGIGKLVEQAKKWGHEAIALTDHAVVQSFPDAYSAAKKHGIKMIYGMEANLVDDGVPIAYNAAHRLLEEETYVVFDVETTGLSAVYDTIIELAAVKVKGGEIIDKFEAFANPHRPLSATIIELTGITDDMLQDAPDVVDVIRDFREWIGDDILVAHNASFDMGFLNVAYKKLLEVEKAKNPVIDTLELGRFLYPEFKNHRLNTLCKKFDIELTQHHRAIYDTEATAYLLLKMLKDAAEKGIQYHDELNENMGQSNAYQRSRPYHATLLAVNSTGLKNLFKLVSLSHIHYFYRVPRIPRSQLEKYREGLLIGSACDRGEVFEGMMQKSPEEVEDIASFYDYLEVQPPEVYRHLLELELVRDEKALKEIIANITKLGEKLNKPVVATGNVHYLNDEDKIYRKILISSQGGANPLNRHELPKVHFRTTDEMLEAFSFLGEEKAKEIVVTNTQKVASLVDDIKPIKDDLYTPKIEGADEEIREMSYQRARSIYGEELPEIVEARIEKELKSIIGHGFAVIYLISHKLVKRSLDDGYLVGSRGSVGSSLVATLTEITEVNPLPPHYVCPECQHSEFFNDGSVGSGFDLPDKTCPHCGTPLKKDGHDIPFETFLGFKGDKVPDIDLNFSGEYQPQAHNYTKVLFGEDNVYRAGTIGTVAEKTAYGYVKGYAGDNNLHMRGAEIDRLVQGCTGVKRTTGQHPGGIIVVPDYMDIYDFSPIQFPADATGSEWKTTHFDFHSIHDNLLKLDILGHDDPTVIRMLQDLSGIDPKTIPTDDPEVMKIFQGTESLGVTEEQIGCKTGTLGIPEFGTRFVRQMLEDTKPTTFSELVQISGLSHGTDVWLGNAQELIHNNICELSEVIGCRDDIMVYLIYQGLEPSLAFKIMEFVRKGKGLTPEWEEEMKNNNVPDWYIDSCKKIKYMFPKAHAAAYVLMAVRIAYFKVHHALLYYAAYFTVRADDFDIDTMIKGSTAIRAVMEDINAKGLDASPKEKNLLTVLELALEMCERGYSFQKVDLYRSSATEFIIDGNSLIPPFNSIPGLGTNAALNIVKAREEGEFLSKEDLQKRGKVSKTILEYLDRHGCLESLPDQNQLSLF
Tumor susceptibility gene 101 protein (Homo sapiens), sequence (Q99816 whole entry, looked up, the tested form may be a part): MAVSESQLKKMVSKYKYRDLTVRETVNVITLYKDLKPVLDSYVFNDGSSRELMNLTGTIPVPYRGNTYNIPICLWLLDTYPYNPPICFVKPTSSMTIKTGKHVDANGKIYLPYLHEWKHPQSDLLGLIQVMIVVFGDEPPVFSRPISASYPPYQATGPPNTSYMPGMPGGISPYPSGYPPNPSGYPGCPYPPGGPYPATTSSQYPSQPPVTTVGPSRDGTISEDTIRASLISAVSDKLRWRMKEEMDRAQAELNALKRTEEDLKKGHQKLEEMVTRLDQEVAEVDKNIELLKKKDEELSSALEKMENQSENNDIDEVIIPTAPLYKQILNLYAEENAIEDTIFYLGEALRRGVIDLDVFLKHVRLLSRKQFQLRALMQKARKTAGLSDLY

As for `Brc1c(Br)c(Br)c2n[nH]nc2c1Br`, the Potency entry in test [1], in test [2], in test [4], in [5], in test [6] and in [7] was “inactive” throughout. The Potency entry in test [8] is “inactive”. The compound was called inactive in [3], in [9] and in test [10].

Turning to `O=C(O)[C@@H]1C[C@@H](C(=O)O)N1`, the Potency entry in test [1], in test [2], in test [11], in [4], in [5] and in [13] was “inactive” each time. Also, the Potency entry in test [6], in test [14], in test [7] and in test [8] was “inactive” each time. Besides, the compound was classed as inactive in test [3], in [12], in test [9], in [15] and in test [10].

Consider `c1ccc(-c2ccccn2)nc1`, for which the Potency result in [1], in test [2], in [11], in test [4], in test [5] and in [13] was “inactive” throughout. For the same compound, the Potency result in [6], in test [14], in test [7] and in [8] was “inactive” each time. The compound was called inactive in test [3], in test [9], in test [15] and in test [10].

In the case of `Clc1ccc(N2CCN(Cc3c[nH]c4ncccc34)CC2)cc1`, the Potency result in test [1], in [11], in test [4], in test [16], in test [5] and in test [13] was “inactive” in each case. For the same compound, the Potency entry in test [6], in [14] and in test [7] was “inactive” in each case. In addition, the compound was classed as inactive in test [9] and in [10].

As for `COc1ccc(NC(=O)/C=C/c2ccc(Cl)cc2)cc1`, the Potency in test [17] was 10 µM (active); in [2], 12.6 µM (active). In addition, the Potency result in test [11], in test [4], in [5], in test [6], in test [7] and in [8] was “inactive” each time. Further, the call in [12] and in test [9] was inactive.

For the compound `CCCCC/C=C\CC(O)/C=C/c1cccc(CC(O)CCCCO)n1` (configuration not stated), the Potency entry in test [1], in test [11], in [4], in [16], in test [5] and in test [13] was “inactive” throughout. Moreover, the Potency result in [14], in test [7] and in test [8] was “inactive” throughout. The compound was called inactive in test [12] and in test [9].

For `Cn1cc(C2=C(c3ccc(Cl)cc3Cl)C(=O)NC2=O)c2ccccc21`, the Potency in test [17] was 7.08 µM (active). For the same compound, the Potency entry in test [16], in test [5], in test [13], in test [6] and in [8] was “inactive” each time. Further, the outcome in test [12], in test [9] and in test [10] was inactive.

Take `C[C@@H](NC(=O)/C(C#N)=C/c1ccc(O)c(O)c1)c1ccccc1`: the Potency in [17] and in [2] was 11.2 µM (active) throughout. In addition, the Potency result in [4], in test [5], in [13], in [6], in [7] and in test [8] was “inactive” throughout. Moreover, the call in test [12], in [9] and in [10] was inactive.

For the compound `O=C(O)/C=C\C(=O)O`, in [18], the result was inactive.

On to `CCCOC(=O)c1ccc(O)cc1`, for which the outcome in test [18] was inactive.

Take `Nc1ccc(O)c([N+](=O)[O-])c1`: in test [18], the compound was classed as inactive.

In the case of `CN(C)c1ccc(N=NS(=O)(=O)O)cc1`, the outcome in test [18] was inactive.

For `CNCC[C@H](Oc1ccc(C(F)(F)F)cc1)c1ccccc1`, the Potency result in test [4], in test [5], in test [7] and in test [8] was “inactive” in each case. Besides, the compound was called inactive in [9].

Consider `CN1[C@@H](CC(=O)c2ccccc2)CCC[C@H]1C[C@H](O)c1ccccc1`, for which the call in test [3], in test [9], in [15] and in [10] was inactive. The Potency entry in [11], in [4], in test [16], in [5], in test [13] and in test [6] was “inactive” each time. For the same compound, the Potency entry in test [14] and in test [7] was “inactive” each time.
